Jurkat NFkB inh – inhibitors of induced NF-kB luciferase reporter, primary screen, TCR NF-kB activation inhibitor project, cell-based, luminescence, uHTS; Jurkat, PMA/ionomycin-induced NF-kB luciferase reporter; inhibition, % at 4 µM; 330,000 tested, 0.53% active; in the data active means inhibition above about 50%
Gli-Sufu antag – Gli-Sufu pathway antagonists, primary screen, luciferase luminescence, Sufu-KO-LIGHT cells, uHTS; inhibition, % at 5 µM; 340,000 tested, 0.74% active; Sufu-KO-LIGHT fibroblasts, Gli luciferase reporter luminescence;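 active means inhibition above about 55%, limit read from the data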
Mdm2 MdmX PPI – inhibitors of human Mdm2-MdmX association, primary screen, cell-based, luminescence, split luciferase, SaOS-2, uHTS. 330,000 tested, 3% active. inhibition, % at 8 µM. SaOS-2 split-luciferase Mdm2/MdmX complementation;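 active means inhibition of at least 50% at 8 µM in the primary screen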
Target sequence (O15151 whole entry, looked up): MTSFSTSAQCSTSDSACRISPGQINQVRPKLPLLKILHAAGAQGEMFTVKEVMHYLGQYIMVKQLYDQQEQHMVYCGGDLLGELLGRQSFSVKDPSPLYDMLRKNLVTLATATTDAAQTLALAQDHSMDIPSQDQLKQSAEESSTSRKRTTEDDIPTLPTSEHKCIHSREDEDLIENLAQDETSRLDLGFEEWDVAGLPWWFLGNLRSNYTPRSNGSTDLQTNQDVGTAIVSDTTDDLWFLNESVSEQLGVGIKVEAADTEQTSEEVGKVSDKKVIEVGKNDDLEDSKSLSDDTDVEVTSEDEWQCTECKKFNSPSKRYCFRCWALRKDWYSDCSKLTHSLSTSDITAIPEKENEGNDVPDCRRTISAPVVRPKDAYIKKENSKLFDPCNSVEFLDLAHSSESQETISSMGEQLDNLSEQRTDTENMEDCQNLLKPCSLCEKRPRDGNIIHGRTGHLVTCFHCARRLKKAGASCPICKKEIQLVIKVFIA
Target sequence (Q00987 whole entry, looked up): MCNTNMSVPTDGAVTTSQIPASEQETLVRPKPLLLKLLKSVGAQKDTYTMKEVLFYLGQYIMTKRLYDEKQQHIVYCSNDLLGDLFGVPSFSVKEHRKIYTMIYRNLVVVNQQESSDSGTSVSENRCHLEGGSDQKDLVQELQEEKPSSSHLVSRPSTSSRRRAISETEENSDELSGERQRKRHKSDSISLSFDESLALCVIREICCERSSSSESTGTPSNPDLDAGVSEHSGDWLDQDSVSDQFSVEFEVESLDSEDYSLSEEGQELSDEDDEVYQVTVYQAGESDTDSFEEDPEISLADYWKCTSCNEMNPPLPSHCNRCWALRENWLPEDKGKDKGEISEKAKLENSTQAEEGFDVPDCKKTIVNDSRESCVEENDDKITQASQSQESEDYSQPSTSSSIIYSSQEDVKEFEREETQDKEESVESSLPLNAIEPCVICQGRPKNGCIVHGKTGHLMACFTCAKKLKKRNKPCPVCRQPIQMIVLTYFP
Beta cell apopt – inhibitors of cytokine-induced beta cell apoptosis, primary screen, luminescence | INS-1E cytokine-induced death, ATP luminescence, 48 h; percent of positive-control rescue, neutral wells zero | protection from apoptosis, % (concentration not given with the values) | 300,000 tested, 0.8% active | AID 435005, 2010;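 active means Every replicate reaches about 75%, or at least half do and their mean reaches it too, limit read from the data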;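 further: higher means more ATP so stronger rescue from cytokine killing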
697 NFkB inh – inhibitors of PMA/ionomycin-induced NF-kB reporter, 697 cells, primary screen, B-cell NF-kB inhibitor project, cell-based, luminescence, uHTS | 697 B-cell NF-kB luciferase reporter, 16 h | inhibition, % at 4 µM | 330,000 tested, 0.33% active | AID 435022, 2010; in the data active means inhibition above about 35%
697 NFkB conf – PMA/ionomycin-induced NF-kB reporter inhibitors, 697 retest, confirmation, B-cell NF-kB inhibitor project, cell-based, luminescence, single concentration; shares compounds with 697 NFkB inh; 697 B-cell NF-kB luciferase, 16 h; inhibition, % at 4 µM; 2,000 tested, 35% active; AID 449746, 2010; in the data active means inhibition mostly above about 28%, no sharp cut-off; inactive means mostly below about 22%
Hits are given with their value; . = inactive; / = not tested or not shown. Only some compounds are listed: those with a hit (about 4% of all), similar ones and a draw of the others.

SMILES	Jurkat NFkB inh	Gli-Sufu antag	Mdm2 MdmX PPI	Beta cell apopt	697 NFkB inh	697 NFkB conf
CCC(CC)NC(=O)COc1ccc(OC)cc1C=O	.	.	.	.	.	/
O=C(Nc1ccc(N2CCCC2)cc1)c1cccc(Cl)c1	.	.	.	.	.	.
O=C(N/N=C1\C2CN3CCN(C2)CC1(c1ccccc1)C3)Nc1ccccc1	.	.	.	/	.	/
Cc1c(CC(=O)NCCCC(=O)O)c(=O)oc2cc3c(cc12)CCC(C)(C)O3	.	.	.	.	52	51
COc1cccc(C(=O)Cn2c(=N)n(C)c3ccccc32)c1	.	.	.	.	.	.
O=C(O)c1cc(S(=O)(=O)O)cc(Nc2c3ccccc3nc3ccccc23)c1O	.	.	.	.	.	/
Cc1nc(Cl)c(C(=O)NCc2ccccc2)c(C)c1Cl	.	.	.	.	.	/
COc1ncnc2c1sc1nc(-c3ccccc3)c3c(c12)CCCC3	.	.	.	.	.	/
COc1ccccc1C(=O)C1CCCN(C(=O)c2cccc(-n3cccn3)c2)C1 (configuration not stated)	.	.	.	.	.	/
O=C(O)c1cccc(Nc2ncnc3sccc23)c1	.	.	.	/	52	.
CCN(C(=O)COC(=O)c1[nH]c(=O)[nH]c(=O)c1N)c1ccccc1	.	.	.	.	.	/
COc1cc(-c2nc3n(n2)C(c2ccc(F)cc2)C2=C(CCCC2=O)N3)cc(OC)c1OC (configuration not stated)	.	.	.	.	37	33
CC1CCN(S(=O)(=O)c2cnc(Cl)c(Br)c2)CC1	.	.	.	.	38	.
COCCCNC(=S)Nc1ccc2nc3n(c(=O)c2c1)CCCCC3	.	.	.	.	35	.
CC(=O)Nc1ccc(/C(C)=N/Nc2nc(Nc3ccccc3)nc(N3CCOCC3)n2)cc1	.	.	.	.	53	.
CCN(Cc1ccccc1)C(=O)c1ccc(N(C)S(=O)(=O)c2ccc(C)cc2)cc1	.	.	.	.	.	/
COc1ccccc1C=NN=Cc1ccccc1O	/	.	/	/	/	/
Cn1cc(C(=O)C(=O)N2CCCCC2)c2ccccc21	/	.	/	/	/	/
O=c1c(C=NCCCO)c(-c2ccccc2)[nH]n1-c1nc2ccccc2s1	.	.	.	.	37	41
COC(C[C@@H](O)[C@@H](C)[C@H](O)COCc1ccccc1)OC	.	.	.	/	.	/
O=C(NCCCCc1ccccc1)c1ccccc1	.	.	.	.	.	/
CN1C(=O)CSc2ccc(NC(=O)N3CCN(c4ccccc4)CC3)cc21	.	.	.	.	36	31
Cc1nc2cc(-c3cccc(F)c3)nn2c(C)c1CCC(=O)N1CCN(c2ccccn2)CC1	.	.	.	/	48	.
CCOc1cccc(CNCCO)c1OCc1ccc(Cl)cc1Cl	.	.	.	.	.	/
COc1ccc(NC(=O)Cn2nc(C)c([N+](=O)[O-])c2C)cn1	.	.	.	.	.	/
SMILES	Jurkat NFkB inh	Gli-Sufu antag	Mdm2 MdmX PPI	Beta cell apopt	697 NFkB inh	697 NFkB conf
CCOC(=O)CSc1nc2ccccc2c(=O)n1-c1ccc(C)cn1	.	.	.	/	.	/
COc1ccc(C(=O)Nc2nnc(Cc3cccs3)s2)cc1OC	.	.	.	/	36	37
COc1cc(OC)cc(C(=O)NCCc2cnc[nH]2)c1	.	.	.	.	.	/
O=C(NOCc1ccccc1)c1coc(-c2ccccc2)n1	/	.	.	/	.	/
Cc1cc(C)cc(N(CCC#N)C(=O)COC(=O)C2CCN(c3ccc(C(F)(F)F)cn3)CC2)c1	.	.	.	.	.	/
NC(=S)Nc1ncc(C(F)(F)F)cc1Cl	.	.	.	.	47	.
CC1(O)CC(C)(C)C(C#N)C(=O)N1 (configuration not stated)	/	.	/	/	/	/
CC(=O)OCCNc1cc(N2CCN(C)CC2)c2noc3c2c1C(=O)c1ccccc1-3	/	.	/	/	/	/
Cc1ccc(C(=O)CSc2nnc(COc3cccc(C)c3)o2)cc1	.	.	.	.	49	57
O=C(Nc1ccccc1)N1CCN(c2ccccc2)CC1	/	.	/	/	/	/
CCOC(=O)c1cc(C(=O)c2ccccc2O)cn2c(=O)c3c(C)c(C)sc3nc12	.	/	.	.	.	/
Cc1ccc(S(=O)(=O)CCC(=O)OCC(=O)Nc2cc(S(=O)(=O)N3CCOCC3)ccc2C)cc1	.	.	.	.	.	/
CCOc1cc(/C=N\Nc2nc(Nc3ccccc3)nc(N3CCOCC3)n2)ccc1OC(=O)c1ccco1	.	.	.	.	59	46
O=C(CCC(=O)N1CCCC1)N1CCCC1	.	.	.	.	.	/
O=C(Cn1cnc([N+](=O)[O-])n1)N/N=C/c1cc(Cl)ccc1O	.	.	.	.	.	/
Cc1ccc(C(=O)Nn2cnc3ccccc3c2=O)cc1C	.	.	.	.	.	/
O=C(CNC(=O)c1cccc(OC(F)F)c1)OCC(=O)c1ccccc1	.	.	.	.	35	.
O=C(Nc1nc2c(Br)cc(Br)cc2c(=O)s1)c1ccco1	.	.	.	.	36	37
Cc1ccccc1Nc1nc(-c2cccnc2)nc2ccccc12	.	.	.	.	.	/
Cc1cc(Oc2ccc(=O)n(C)n2)nc(=S)[nH]1	.	/	.	.	.	/
COCCNC(=O)/C(C#N)=C/c1ccc(-c2ccc(OC)cc2[N+](=O)[O-])o1	.	.	.	.	35	.
COc1ccc(N(CC(=O)N2CCOCC2)S(C)(=O)=O)cc1Cl	.	.	.	.	.	/
Clc1ccc(-c2nc3cnccn3c2NC2CCCC2)cc1	.	.	.	.	.	/
CCOC(=O)N1CCN(C(=O)Nc2ccc3nc(C)c(C)nc3c2)CC1	.	.	.	.	37	.
COc1ccccc1N=C1NC(=O)/C(=C/c2ccc(N(C)C)cc2)S1	.	.	.	.	.	/
CCn1c(SCC(=O)NNC(=O)c2ccccc2)nnc1-c1ccncc1	.	.	.	.	42	.
COc1cccc(C2=NOC(C(=O)NCc3ccccc3)C2)c1 (configuration not stated)	/	.	/	.	/	/
